Measurements from publication PMC5700166.

Molecular target: T1, GST-Aq-NF-kB (Amphimedon queenslandica, UniProt A9Y5G7 2-389)
T1 sequence: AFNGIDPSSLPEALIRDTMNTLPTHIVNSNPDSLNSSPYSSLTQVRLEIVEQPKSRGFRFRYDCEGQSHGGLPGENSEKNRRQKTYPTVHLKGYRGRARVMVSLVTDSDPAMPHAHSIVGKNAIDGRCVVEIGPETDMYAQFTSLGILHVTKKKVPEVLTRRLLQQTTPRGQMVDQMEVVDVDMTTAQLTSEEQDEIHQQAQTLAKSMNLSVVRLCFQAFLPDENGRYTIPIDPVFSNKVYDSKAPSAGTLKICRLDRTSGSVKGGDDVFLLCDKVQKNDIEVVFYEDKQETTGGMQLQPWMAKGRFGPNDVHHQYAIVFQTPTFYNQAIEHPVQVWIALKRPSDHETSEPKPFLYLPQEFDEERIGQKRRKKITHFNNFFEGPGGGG
Test: protein-binding microarray (PBM); PBM: ~300 nM protein, 6 mM HEPES pH 7.8, 80 mM KCl, 0.5 mM EDTA, 0.5 mM EGTA, 6% glycerol, 35 ng/ul poly-dIdC, 1% milk, 1 h, room temperature; Ap Aiptasia and Nv Nematostella (sea anemones) / Co Capsaspora / Aq Amphimedon (sponge) / Dm Drosophila / Hu human; RHD is the Rel homology domain; high values mean tight binding
Conditions: dsDNA, one strand shown

Row | Sequence | binding signal [z-score]
1 | CCGATTAACATCAAAATTTCCGCTGATGTTAATCGGGTCTTGATTCGCTTGACGCTGCTG | 1.48
2 | CCGATTAACATCAGGAAACGCCCTGATGTTAATCGGGTCTTGATTCGCTTGACGCTGCTG | 3.05
3 | CCGATTAACATCACGGATTGCCCTGATGTTAATCGGGTCTTGATTCGCTTGACGCTGCTG | 1.2
4 | CCGATTAACATCAAGGAACTTCCTGATGTTAATCGGGTCTTGATTCGCTTGACGCTGCTG | 1.83
5 | CCGATTAACATCACGGAGAATCCTGATGTTAATCGGGTCTTGATTCGCTTGACGCTGCTG | 1.18
6 | CCGATTAACATCAAAATTTCCGTTGATGTTAATCGGGTCTTGATTCGCTTGACGCTGCTG | 1.64
7 | CCGATTAACATCACGGCAATTCCTGATGTTAATCGGGTCTTGATTCGCTTGACGCTGCTG | 1.38
8 | CCGATTAACATCAAGGATTGCCCTGATGTTAATCGGGTCTTGATTCGCTTGACGCTGCTG | 1.51
9 | CCGATTAACATCACTAAATTTCCTGATGTTAATCGGGTCTTGATTCGCTTGACGCTGCTG | 1.07
10 | CCGATTAACATCACGGACTGCCCTGATGTTAATCGGGTCTTGATTCGCTTGACGCTGCTG | 1.7
11 | CCGATTAACATCACGGAAATGCCTGATGTTAATCGGGTCTTGATTCGCTTGACGCTGCTG | 1.48
12 | CCGATTAACATCAGAATTTCCGCTGATGTTAATCGGGTCTTGATTCGCTTGACGCTGCTG | 1.06
13 | CCGATTAACATCAAGGAAGTTCCTGATGTTAATCGGGTCTTGATTCGCTTGACGCTGCTG | 2.07
14 | CCGATTAACATCAAGGAGATTCCTGATGTTAATCGGGTCTTGATTCGCTTGACGCTGCTG | 1.73
15 | CCGATTAACATCACGGAATCTCCTGATGTTAATCGGGTCTTGATTCGCTTGACGCTGCTG | 2.17
16 | CCGATTAACATCAGGAGTTGCCCTGATGTTAATCGGGTCTTGATTCGCTTGACGCTGCTG | 3.13
17 | CCGATTAACATCACGGCAAGTCCTGATGTTAATCGGGTCTTGATTCGCTTGACGCTGCTG | 1.46
18 | CCGATTAACATCAAAAATATTCCTGATGTTAATCGGGTCTTGATTCGCTTGACGCTGCTG | 1
19 | CCGATTAACATCAGGCAATGCCCTGATGTTAATCGGGTCTTGATTCGCTTGACGCTGCTG | 1.31
20 | CCGATTAACATCAGGGCAGTCCATGATGTTAATCGGGTCTTGATTCGCTTGACGCTGCTG | 1.1
21 | CCGATTAACATCAGAAATTCCGCTGATGTTAATCGGGTCTTGATTCGCTTGACGCTGCTG | 1.09
22 | CCGATTAACATCAGGAAACTTCCTGATGTTAATCGGGTCTTGATTCGCTTGACGCTGCTG | 1.43
23 | CCGATTAACATCAGGAACTTCCATGATGTTAATCGGGTCTTGATTCGCTTGACGCTGCTG | 1.63
24 | CCGATTAACATCAAGAAATTCCTTGATGTTAATCGGGTCTTGATTCGCTTGACGCTGCTG | 1.02
25 | CCGATTAACATCACGGGTTGCCCTGATGTTAATCGGGTCTTGATTCGCTTGACGCTGCTG | 1.04
